Measurements reported in PubChem BioAssay.
Values without a mark were called inactive. Activity calls are given as the source filed them.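 The calls were made as follows: active = thallium flux through the channel raised or lowered by more than 3 SD from vehicle-only wells, actives on both sides; inactive = the rest.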

tested on: R275C/beta1; test: modulators of BK channel variants, profiling panel, selectivity assay, cell-based, U2OS BacMam, thallium flux, beta subunits (AID 1259406); conditions: at 30 µM;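 also: initial slope of Thallos dye fluorescence rise after thallium is added; log ratio against the mean of 0.3% DMSO vehicle wells on the same plate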

SMILES | log fold change Tl+ flux
N#Cc1ccc(NCCc2ccccn2)c([N+](=O)[O-])c1 | -0.0352
Cc1cc(CNCC(O)C(F)(F)F)no1 (stereo not given) | -0.0759
CSC(NCc1cccnc1)=C(C#N)S(=O)(=O)c1ccc(Cl)cc1 | 0.0793
Cc1c(C(=O)Nc2ccc(N3CCOCC3)c(Cl)c2)cnn1-c1ccc(F)cc1 | 0.0051
Cc1nc(C)c(C(=O)O)c(-c2ccsc2)c1C(=O)O | 0.0388
CCCCCCCCCCCC(=O)N1CC(=O)NC(=O)C1 | -0.0193
Cc1cccc(N=Cc2cc(Cl)cc(Cl)c2O)c1C | 0.0155
Cc1ccc(I)cc1[N+](=O)[O-] | 0.00943
Cc1ccccc1C=C1N=C(c2ccccc2)OC1=O | 0.036
O=C(NNc1c(Cl)cccc1Cl)c1csc(Cc2c(Cl)cccc2Cl)n1 | -0.0344
CCSc1n[nH]c(=S)s1 | -0.0034
COc1cc(C(F)(F)F)nc2ccc(C#CCOC(=O)Nc3cccc(Cl)c3)cc12 | -0.0781
CC12CCC(c3c1nn(-c1ccccc1)c3C(F)(F)F)C2(C)C (stereo not given) | -0.0295
COC(=O)C1=C(C)NC(C)=C(C(=O)OC)C1c1ccccc1 | 0.033
O=C(C(=NN=Cc1ccc2c(c1)OCO2)c1ccccc1)c1ccccc1 | -0.3 (active)
COc1ccc(Cl)cc1N1C(=O)C=C(c2ccccc2)C1=O | 0.056
O=c1[nH]nc(N2CCSCC2)[nH]1 | 0.000508
Clc1ccc(-c2nc(-c3cnccn3)no2)cc1 | -0.0226
NNC(=O)Cc1csc2nc(-c3ccccc3)nn12 | 0.0323
CN(C)C=Nc1cc(Cl)c(-n2cccc2)cc1Oc1ccc(Cl)cc1 | -0.0556

SMILES | log fold change Tl+ flux
Oc1ccccc1C=NCCN=Cc1ccccc1O | -0.00586
CC(C)(C)OC(=O)N1CCC(c2nc(-c3ccc(Cl)s3)cs2)CC1 | 0.0364
O=S(=O)(Cc1nc(-c2ccc3c(c2)OCCO3)cs1)c1ccccn1 | -0.0291
Cn1c(SCCS(=O)(=O)c2ccc(OC(F)(F)F)cc2)nnc1C(F)(F)F | -0.0256
Cc1ccc(S(N)(=O)=O)c(I)c1 | 0.0166
O=C(Nc1ccc(OC(F)(F)F)cc1)OC1CN(C(c2ccccc2)c2ccccc2)C1 | 0.0012
CCN1CCC(O)(C#Cc2ccccc2)CC1 | 0.0179
COC(=O)c1ccc(C=Cc2cccc(Cl)c2)s1 | -0.192 (active)
CCc1[nH]c(=S)[nH]c(=O)c1C#N | -0.0177
O=C(CC1SC(=NC2CC3C=CC2C3)NC1=O)Nc1ccccc1Cl (stereo not given) | 0.0688
O=S(=O)(Cc1nc(C=Cc2cc(C(F)(F)F)cc(C(F)(F)F)c2)no1)c1ccc(Cl)cc1 | 0.0543
O=C1CSC(=S)N1N=Cc1cccnc1 | -0.0433
O=C(NC1CCSC1)c1ccccc1NS(=O)(=O)c1ccccc1 (stereo not given) | -0.151 (active)
CCOC(=O)c1nn(-c2ccc(C(C)(C)C)cc2)c(=O)c(C#N)c1C | -0.383 (active)
O=C(NNC(=O)c1ccc2nonc2c1)c1cccc(C(F)(F)F)c1 | 0.0483
CCOC(=O)C(C)Oc1ccc(NS(=O)(=O)c2cc(OC)ccc2OC)cc1Cl (stereo not given) | 0.0118
O=C(Nc1ccc(-n2ccc(C(F)(F)F)n2)cc1)C1=Cc2cc(Cl)ccc2OC1 | -0.0315
CC(=O)c1sc(SCc2ccc(Cl)cc2)c2c1CC(C)(C)CC2=O | -0.034
Cc1cc(-c2nn(C)c(=O)c3ccccc23)cc(C)c1O | 0.0233
Cn1ncc2ccccc2c1=O | -0.0396
